System: PPARg:RXRa 270nM:90nM, anti-RXR (NR concentration 270 nM, RXRa partner concentration 90 nM)
Experiment: PBM binding z-score (relative to random genomic background probes); higher = stronger binding; sequences stand for … in GC…GCGATTGACAGCGTAGAATGAAGG
Summary of the method: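 Binding z-scores take random background probes as their reference. They come from custom Agilent 4×180K protein-binding microarrays incubated 1 h with ligand-free nuclear receptor dimers, with antibodies against each partner (one per run) detecting binding. Scanned fluorescence was regression-normalized.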

Sequence	PBM binding z-score
CGAACTAGGTCAAAGGACAGTGTAAGGCGACGTA	8.19
ACTAGTTGTTCAGCTGAGGTCACACACAATTCGG	1.94
CGTCTAAGGTCAGCAGGTCAGTGAAAGCGACGTG	5.46
CCTACTGGGCCAAGGTCATAGATCAGTCAAAGCA	4.41
TAGCCTAGGTCATTGGGCCAGTATAGTACGCATC	3.65
CAACCTAGGTCACGAAAGGTCAAAGTCGAATGAC	7.32
ATATGTAGGTGAGGGTCATTCAGAAAGTAGGGAA	6.55
ATCGAAAGGTCGAAAGTGAGTATACCCACCCGAA	2.5
GATTCAGGGTCAGCTAGAGGCCAGAGTATGGAAA	4.14
CGATCTAGGTCACCAGGACAGTGAAGAGGTTGGA	6.67
CTAACTAGGTCACCGGAAGGTCAAAGTCCGCATG	8.19
CGTCCAAGGTCAGCAGGTGAGTGAAAGCGACGTG	3.7
TCTGCTTGGTCAACGATGGTCAGCTAATCTGCTA	0.665
CAAACTAGGTCACGAAAGGTCAACGTCGAATGAC	8.8
CGTCCAAGGTCAATGCTAGCTCAGTGAAAGCATT	4
GCTGCAAGGTCAACTGATGGTCAGCTAAAGCTCG	5.67
TAGCCTAGGTCATTCAGGGGCCAGAATAGAAAGC	2.29
